Reference: PubChem BioAssay AID652042 (Broad Institute, 2013)
The campaign covered roughly 1,100 compounds. About 350 (32%) were called active. These entries were drawn from the full list. Entries with a potency or affinity are not part of this list. Unmarked numbers belong to inactive results. How the calls were made is not given here.

Assay: viability loss in CEM21 cells – cell-based, CellTiter-Glo luminescence, cherry-picked, cytotoxicity control for viral fusion inhibitor project, dose response (AID 652042)
Settings: CellTiter-Glo ATP luminescence, 24 h; series mostly up to 35 µM; activity change, negative = cytotoxicity: at the top concentration

SMILES | activity change, negative = cytotoxicity
CC(C)OCCCNc1ncnc2c1[nH]c1ccccc12 | -23.4%
CCOC(=O)/C=C1\Nc2ccccc2SC1=O | -1.22%
CCCCCn1c(C(C)NC(=O)CCC)nc2ccccc21 (centres undefined) | 1.39%
Cn1c(=O)n(-c2cccc(Cl)c2)c(=O)c2c3c(sc21)COC(C)(C)C3 | -1.94%
C=CCN([C@@H](CC(C)C)C(=O)OC)S(=O)(=O)N(CC=C)[C@@H](CC(C)C)C(=O)OC | -22.3%
CN1CCc2ccccc2Cc2[nH]c3ccccc3c2CC1 | 2.03%
Cc1sc2ncnc(N3CCN(S(=O)(=O)c4ccc(Br)cc4)CC3)c2c1C | -26.4%
CCc1cccc(NC(=O)C2CCN(S(=O)(=O)c3ccc4c(c3)CC(C)N4C(C)=O)CC2)c1 (centres undefined) | -22%
Cc1cccc(NC(=O)C2CCN(S(=O)(=O)c3ccc4c(c3)OCCCO4)CC2)n1 | -10.3%
Cc1ccc2nc(NC(=O)CCCC(=O)O)sc2c1 | 1.57%
Cc1ccc(Cn2nnnc2CN2CCC(c3nc4ccc(Cl)cc4[nH]3)CC2)cc1 | -15.9%
COc1ccc(CN2CCC(C)(Oc3ccc4c(c3)OCO4)C2)c2ccccc12 (centres undefined) | -16.4%
CCN(C[C@H]1N[C@@](CC)(C(=O)OC)[C@H]2C(=O)N(Cc3ccccc3)C(=O)[C@@H]12)C(=O)Nc1ccc(OC)cc1 | 2%
COC(=O)[C@@]1(C)[C@H]2C(=O)N(Cc3ccccc3)C(=O)[C@H]2[C@H]2CN=C(SCc3ccc(Cl)cc3)N21 | -14.2%
CCN1C(=O)[C@H]2[C@@H](c3ccc(C)cc3)N3C(=O)N(c4cccc(Cl)c4)C(=O)[C@@]3(CC)[C@H]2C1=O | 4.5%
CS(=O)(=O)N(Cc1ccc(Cl)cc1)c1ccc(C(=O)NCCSc2ccccn2)cc1 | -17.6%
CC(=O)c1c(C)[nH]c(C(=O)OCCCCN2C(=O)c3ccccc3C2=O)c1C | -19.4%
CO[C@H]1CN(C)C(=O)c2cc(NC(=O)C3CCOCC3)ccc2OC[C@H](C)N(Cc2nccs2)C[C@H]1C | -7.3%
CO[C@H]1CN(C)C(=O)c2ccc(NC(=O)C3CC3)cc2OC[C@@H](C)N(C(C)=O)C[C@@H]1C | 0.552%
CCC(=O)Nc1ccc2c(c1)C(=O)N(C)C[C@@H](OC)[C@H](C)CN(C(=O)CC)[C@@H](C)CO2 | -0.847%
CCCC(=O)Nc1ccc2c(c1)OC[C@H](C)N(C(=O)CN(C)C)C[C@@H](C)[C@H](OC)CN(C)C2=O | 1.57%
COCC(=O)N1C[C@@H](C)[C@H](OC)CN(C)C(=O)c2ccc(NC(=O)c3ccc(OC)cc3)cc2OC[C@@H]1C | -0.433%
CO[C@H]1CN(C)C(=O)c2ccc(NC(=O)Nc3cccc(F)c3)cc2OC[C@@H](C)N(C(C)=O)C[C@H]1C | 3.06%
CCN(CC)S(=O)(=O)c1ccc(N2CCCC2)c(NC(=O)Cc2cc(OC)c(OC)c(OC)c2)c1 | -0.756%
O=C(c1cccc(S(=O)(=O)N2CCN(c3ccccc3)CC2)c1)N1CCCC(C(F)(F)F)C1 (centres undefined) | -13.9%

SMILES | activity change, negative = cytotoxicity
O=C1CCCCC1Sc1nnc(-c2ccc3c(c2)OCO3)o1 (centres undefined) | -4.91%
O=C(CN1C(=O)c2ccccc2S1(=O)=O)c1ccc2c(c1)OCCO2 | -3.96%
Cc1ccccc1S(=O)(=O)NC(=O)C1(C)CCN1C(=O)CCc1ccc(Cl)cc1Cl (centres undefined) | -0.499%
COc1ccc([C@@H]2[C@@H]3C(=O)N(C(C)(C)C)C(=O)[C@@H]3[C@]3(CC(C)C)C(=O)N(c4cccc(F)c4)C(=O)N23)cc1 | -0.051%
Cc1onc(-c2ccccc2)c1C(=O)Nc1ccc(Br)cc1Cl | -6.29%
COc1ccc(-c2cc(C(=O)NNC(=S)NC(=O)c3c(-c4ccccc4)noc3C)[nH]n2)cc1 | -18.7%
CC1(Cc2ccc(Cl)cc2)C(=O)Nc2ccc(S(=O)(=O)NC3CCCCC3)cc21 (centres undefined) | -16.2%
O=C(Nc1cccn(Cc2c(Cl)cccc2Cl)c1=O)c1ccc(Cl)cc1 | -22.3%
CCCCOc1ccc(S(=O)(=O)Nc2cccnc2)cc1 | -6.62%
CCCNC(=O)C[C@@H]1C[C@H]2c3cc(NC(=O)Cc4ccncc4)ccc3O[C@H]2[C@H](CO)O1 | 0.915%
COc1ccccc1S(=O)(=O)N[C@H]1CC[C@H](CC(=O)N2CCN(C)CC2)O[C@H]1CO | -2.4%
CC1CCN(S(=O)(=O)c2cc(C(=O)N3CCN(c4ccccc4)CC3)ccc2Br)CC1 | -29.4%
Cc1ccc(C2CC(=O)c3cnc(N4CCc5ccccc5C4)nc3C2)cc1 (centres undefined) | 0.412%
O=C(Cc1ccncc1)N[C@H]1CC[C@@H](CCn2cc(-c3ccccc3F)nn2)O[C@@H]1CO | 1.85%
CN(C)Cc1cn(CC[C@@H]2CC[C@H](N)[C@H](CO)O2)nn1 | -1.13%
CC[C@@]12C(=O)N(c3ccccc3)C(=O)N1[C@H](c1cccc(C)c1)[C@@H]1C(=O)N(Cc3ccccc3)C(=O)[C@@H]12 | -8.41%
CC(C)(C)n1nnnc1C(c1cccs1)N(Cc1cccnc1)Cc1ccco1 (centres undefined) | -11.5%
CC(C)(C)NC(=O)C(c1ccccc1)N(Cc1cccs1)C(=O)c1csnn1 (centres undefined) | 3.62%
COc1ccc(N2C(=O)N3[C@H](c4ccc(Cl)cc4)[C@@H]4C(=O)N(C5CCCCC5)C(=O)[C@@H]4[C@]3(C)C2=O)cc1 | -13.4%
CCn1ncc(C2=NOC(C(=O)Nc3ccc(C)cc3)C2)c1C (centres undefined) | 3.78%
c1csc(-c2csc3ncnc(NCCCN4CCOCC4)c23)c1 | -3.21%
O=C(C[C@@H]1C[C@@H]2c3cc(NC(=O)C4CCC4)ccc3O[C@@H]2[C@@H](CO)O1)NCC(F)(F)F | 1.57%
CCNC(=O)C[C@H]1CC[C@@H]2[C@@H](COc3ccc(NC(=O)Cc4cccs4)cc3C(=O)N2C)O1 | -2.64%
CS(=O)(=O)N1CCc2cc(-c3csc(NC(=O)Cc4cccs4)n3)ccc21 | -6.69% [at 16 µM]
